Data published in PubChem BioAssay (Tox21).
A number with no mark means an inactive call. Records with an inconclusive call do not appear. Active and inactive are the calls of the source. Unless noted, calls come from the whole dose curve; as a rule, active = well fitted cell-killing curve with a large enough effect in the repeat runs; inconclusive = weak or mixed curves, or effect the other way; inactive = flat fitted curve, though single readings scatter.

System: not listed separately
Test: qHTS assay to identify small molecule agonists of the TGF-beta/Smad signaling pathway - cell viability counter screen (AID 1346829); note: nearly all actives have a fitted effect of over 45% in size; note: potency is the fitted concentration of half-maximal effect; for activity change, negative = cytotoxicity: top concentration of the series differs between compounds
Conditions: SBE-bla HEK293T viability, CellTiter-Glo luminescence, 5 h; series mostly up to 76.8 µM; activity change, negative = cytotoxicity: at the top concentration
In short: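 Luminescence from CellTiter-Glo, read after a 30 min room-temperature incubation, gives cell viability of SBE-bla HEK 293T cells treated 5 hr with compounds at 37 C.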
% is set by controls: 0 for no effect and ±100 for the full control effect.

Row | Compound | activity change, negative = cytotoxicity | Potency
1 | Oc1ccc(-c2ccccc2)c(Cl)c1 | -1.45% | 
2 | COc1ccccc1OCCNCC(O)COc1cccc2[nH]c3ccccc3c12 (stereo unspecified) | -5.33% [at 35.3 µM] | 
3 | O=C(O)CCn1c2c(c3ccccc31)C[C@H](NS(=O)(=O)c1ccc(F)cc1)CC2 | 0.0202% [at 35.3 µM] | 
4 | c1cc(OCC2CO2)cc(OCC2CO2)c1 (stereo unspecified) | 12.3% | 
5 | C=CC(=O)OCC(O)COc1ccccc1 (stereo unspecified) | 29.8% | 
6 | COc1cc(C(C)C)c2c(c1)S(=O)(=O)N(COc1cc(=O)n3cccc(OCCN4CCCCC4)c3n1)C2=O | 15.8% [at 15.8 µM] | 
7 | CCCOc1sc(C(=O)N2CCC(c3cc(CN)ccc3F)CC2)c(C)c1Br |  | 44.9 µM (active)
8 | C=C/C=C/C=C/CCCCC | -1.35% [at 15.8 µM] | 
9 | CCCCCCCCCCCCCOP(=O)(O)O | 4.48% | 
10 | CC(C)N=C(N)/N=C(\N)Nc1ccc(Cl)cc1 | -6.26% [at 35.3 µM] | 
11 | C=CC(C)C#N (stereo unspecified) | -17.9% | 
12 | CCCCCCCC/C=C\CCCCCCCC(=O)OCCOC(=O)CCCCCCC/C=C\CCCCCCCC | 3.07% | 
13 | C1CC(COCC2CO2)CCC1COCC1CO1 (stereo unspecified) | -4.72% | 
14 | CCCCOC(=O)C(C)CC (stereo unspecified) | -0.877% | 
15 | C=CC(=C)CCC=C(C)C | 12% | 
16 | CSc1ccc2c(c1)N(CCC1CCCCN1C)c1ccccc1S2 (stereo unspecified) |  | 54.7 µM (active)

Row | Compound | activity change, negative = cytotoxicity | Potency
17 | Clc1ccccc1CN1CCc2sccc2C1 | -6.49% [at 35.3 µM] | 
18 | C[Si](C)(C)Cl | 12% | 
19 | C=CC(C)(CCC=C(C)C)OC(=O)/C=C/c1ccccc1 (stereo unspecified) | 0.0379% | 
20 | C=C(c1ccc(C(=O)O)cc1)c1cc2c(cc1C)C(C)(C)CCC2(C)C | 11.3% [at 35.3 µM] | 
21 | CCc1ccc(O)c(C(C)(C)C)c1 | -2.91% | 
22 | Cc1cccc(C)c1NC(=O)CN1CCN(CCCC(c2ccc(F)cc2)c2ccc(F)cc2)CC1 | -22% [at 35.3 µM] | 
23 | CN(Cc1cc(Br)cc(Br)c1N)C1CCCCC1 | -11.4% [at 35.3 µM] | 
24 | Cc1ccc2ccc3cccc4ccc1c2c34 | 0.814% | 
25 | CCC(C)c1cc([N+](=O)[O-])cc([N+](=O)[O-])c1OC(=O)OC(C)C (stereo unspecified) | -18% | 
26 | CC(=O)Nc1ccc(O)cc1 |  | inactive
27 | O=C1c2c(O)ccc([N+](=O)[O-])c2C(=O)c2c([N+](=O)[O-])ccc(O)c21 |  | 48.5 µM (active)
28 | COC(=O)[C@]1(C)CCC[C@@]2(C)[C@H]1CC=C1C=C(C(C)C)CC[C@@H]12 | -22% | 
29 | C[C@@H]1CC[C@H]2C(C)(C)[C@H]3C[C@@]12CC[C@@]3(C)O | 11% | 
30 | C=C1C(C)(C)[C@@]2(Cl)C(Cl)[C@]1(Cl)C(Cl)(Cl)C2(Cl)Cl (stereo partly specified) | -20.3% | 
31 | CC(CN(C)C)CN1c2ccccc2CCc2ccccc21 (stereo unspecified) | -2.03% [at 35.3 µM] | 

System: not listed separately
Test: qHTS assay to identify small molecule agonists of the TGF-beta/Smad signaling pathway (AID 1346859; active = well fitted activation curve with a large enough effect in the signal ratio in the repeat runs, not every such curve was filed as active; the % refers to the signal ratio)
Conditions: SBE-bla HEK293T, TGF-beta/Smad beta-lactamase reporter, 5 h; series mostly up to 76.8 µM; activation: at the top concentration
In short: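 HEK 293T cells stably carrying a beta-lactamase reporter driven by the Smad binding element were seeded overnight, exposed to DMSO-dissolved compounds for 5 hr at 37 C, 5% CO2, then loaded with FRET substrate for 2 hr at room temperature.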

Row | Compound | activation | Potency
32 | Oc1ccc(-c2ccccc2)c(Cl)c1 | -0.756% | 
33 | COc1ccccc1OCCNCC(O)COc1cccc2[nH]c3ccccc3c12 (stereo unspecified) | 3.05% [at 35.3 µM] | 
34 | C=CC(=O)OCC(O)COc1ccccc1 (stereo unspecified) | -1.45% | 
35 | COc1cc(C(C)C)c2c(c1)S(=O)(=O)N(COc1cc(=O)n3cccc(OCCN4CCCCC4)c3n1)C2=O | -2.24% [at 15.8 µM] | 
36 | CCCCCCCCCCCCCOP(=O)(O)O | 3.51% | 
37 | CC(C)N=C(N)/N=C(\N)Nc1ccc(Cl)cc1 | -2.93% [at 35.3 µM] | 
38 | O=C1C=CC(=O)N1c1ccccc1 | 8.31% | 
39 | C=CC(C)C#N (stereo unspecified) | 0.563% | 
40 | CSc1ccc2c(c1)N(CCC1CCCCN1C)c1ccccc1S2 (stereo unspecified) | -6.32% [at 35.3 µM] | 
41 | C=CC(C)(CCC=C(C)C)OC(=O)/C=C/c1ccccc1 (stereo unspecified) | 1.13% | 
42 | C=C(c1ccc(C(=O)O)cc1)c1cc2c(cc1C)C(C)(C)CCC2(C)C |  | inactive
43 | CCc1ccc(O)c(C(C)(C)C)c1 | -2.66% | 
44 | Cc1cccc(C)c1NC(=O)CN1CCN(CCCC(c2ccc(F)cc2)c2ccc(F)cc2)CC1 | -8.87% [at 35.3 µM] | 
45 | CN(Cc1cc(Br)cc(Br)c1N)C1CCCCC1 | 0.358% [at 35.3 µM] | 
46 | Cc1ccc2ccc3cccc4ccc1c2c34 | 0.296% | 
47 | O=C1c2c(O)ccc([N+](=O)[O-])c2C(=O)c2c([N+](=O)[O-])ccc(O)c21 | -7.48% | 
48 | COC(=O)[C@]1(C)CCC[C@@]2(C)[C@H]1CC=C1C=C(C(C)C)CC[C@@H]12 | 4.58% | 
49 | C=C1C(C)(C)[C@@]2(Cl)C(Cl)[C@]1(Cl)C(Cl)(Cl)C2(Cl)Cl (stereo partly specified) | -9.79% | 

Molecular target: Thyrotropin-releasing hormone receptor (Homo sapiens) (UniProt P34981)
Sequence (P34981 whole entry, looked up): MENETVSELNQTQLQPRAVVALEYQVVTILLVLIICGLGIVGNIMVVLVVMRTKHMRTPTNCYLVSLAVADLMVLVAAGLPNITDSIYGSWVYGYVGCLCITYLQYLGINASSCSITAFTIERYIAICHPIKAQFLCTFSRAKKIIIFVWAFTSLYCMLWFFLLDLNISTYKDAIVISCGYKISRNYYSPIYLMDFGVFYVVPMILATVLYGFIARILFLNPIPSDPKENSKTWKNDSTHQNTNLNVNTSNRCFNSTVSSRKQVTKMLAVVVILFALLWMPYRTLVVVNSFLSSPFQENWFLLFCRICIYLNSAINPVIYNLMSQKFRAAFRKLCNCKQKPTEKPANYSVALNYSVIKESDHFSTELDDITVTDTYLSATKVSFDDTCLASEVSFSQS
Test: qHTS assay to identify small molecule antagonists of the thyrotropin-releasing hormone receptor (TRHR) signaling pathway (AID 1346877; active = well fitted inhibition curve with a large enough effect in the repeat runs, not every such curve was filed as active; note: potency is the fitted concentration of half-maximal effect)
Conditions: TRHR-HEK293, TRH-induced calcium fluorescence, antagonist mode; series mostly up to 51.3 µM; activity, negative = inhibition: at the top concentration
In short: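 Following an 18 h incubation at 37 °C and a 2 h calcium dye load, TRHR-HEK293 cells were exposed to compound (5 min, room temperature) and challenged with TRH, 1 nM final.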

Row | Compound | activity, negative = inhibition | Potency
50 | Oc1ccc(-c2ccccc2)c(Cl)c1 | -19.4% | 
51 | COc1ccccc1OCCNCC(O)COc1cccc2[nH]c3ccccc3c12 (stereo unspecified) | -8.93% [at 23.6 µM] | 
52 | c1cc(OCC2CO2)cc(OCC2CO2)c1 (stereo unspecified) | -4.53% | 
53 | C=CC(=O)OCC(O)COc1ccccc1 (stereo unspecified) | 0.235% | 
54 | COc1cc(C(C)C)c2c(c1)S(=O)(=O)N(COc1cc(=O)n3cccc(OCCN4CCCCC4)c3n1)C2=O | 0.273% [at 10.5 µM] | 
55 | CCCOc1sc(C(=O)N2CCC(c3cc(CN)ccc3F)CC2)c(C)c1Br |  | 27.6 µM (active)
56 | CCN(CC)c1ccc(N)cc1 | -1.67% | 
57 | CCCCCCCCCCCCCOP(=O)(O)O | -4.68% | 
58 | CC(C)N=C(N)/N=C(\N)Nc1ccc(Cl)cc1 | 6.39% [at 23.6 µM] | 
59 | O=C1C=CC(=O)N1c1ccccc1 | -2.48% | 
60 | C1CC(COCC2CO2)CCC1COCC1CO1 (stereo unspecified) | 1.95% | 
61 | CCCCOC(=O)C(C)CC (stereo unspecified) | 13.3% | 
62 | Clc1ccccc1CN1CCc2sccc2C1 | -3.91% [at 23.6 µM] | 
63 | C=CC(C)(CCC=C(C)C)OC(=O)/C=C/c1ccccc1 (stereo unspecified) | -0.0364% | 
64 | CCc1ccc(O)c(C(C)(C)C)c1 | -12.3% | 
65 | Cc1cccc(C)c1NC(=O)CN1CCN(CCCC(c2ccc(F)cc2)c2ccc(F)cc2)CC1 | -4.22% [at 23.6 µM] | 
66 | CN(Cc1cc(Br)cc(Br)c1N)C1CCCCC1 | -4.02% [at 23.6 µM] | 
67 | Cc1ccc2ccc3cccc4ccc1c2c34 | 0.116% | 
68 | CCC(C)c1cc([N+](=O)[O-])cc([N+](=O)[O-])c1OC(=O)OC(C)C (stereo unspecified) | -12.1% | 
69 | CC(=O)Nc1ccc(O)cc1 |  | inactive
70 | COC(=O)[C@]1(C)CCC[C@@]2(C)[C@H]1CC=C1C=C(C(C)C)CC[C@@H]12 | 5.39% | 
71 | CC(CN(C)C)CN1c2ccccc2CCc2ccccc21 (stereo unspecified) | -3.48% [at 23.6 µM] | 
